The list is not random: actives were taken first. Their share in the collection is about 0.85%.
GLS inh = qHTS for Inhibitors of Glutaminase (GLS) | Glutaminase kidney isoform, mitochondrial (Homo sapiens), O94925 | GLS enzymatic activity, qHTS titration | Potency, µM (series often up to 45.5 µM), for inactives: top-dose activity change, negative = inhibition, usual class: inhibitors | actives 0.21% (n = 410,000) | AID 624170, 2012
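Assay buffer: 45 mM KH2PO4 pH 8.2, 0.02% Tween-20. hKGA acts on L-glutamine (1 mM solution added); product glutamate is reported by an oxidase/peroxidase Amplex Red coupling, with fluorescence taken at baseline and 30 min.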
APEX1 inh = qHTS Assay for Inhibitors of the Human Apurinic/apyrimidinic Endonuclease 1 (APE1); recombinant APE1, TAMRA/BHQ-2 abasic DNA cleavage fluorescence; actives 0.35% (n = 350,000); Potency, µM (series often up to 65.8 µM), for the others: top-dose activity change, negative = inhibition, hits mostly inhibitors; DNA repair nuclease/redox regulator APEX1 (Homo sapiens), P27695;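 further: plate controls were vehicle for no effect and reference inhibitor for full effect; nearly all actives have a fitted effect of over 55% in size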
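Step 1: APE1 (0.75 nM) with compound, 15 min RT. Step 2: add 50 nM fluorophore/quencher THF duplex. Step 3: three fluorescence reads 60 s apart (525/598 nm); read 3 minus read 1 = reaction progress.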
TDP1 inh = qHTS Assay for Inhibitors of Tyrosyl-DNA Phosphodiesterase (TDP1); Tyrosyl-DNA phosphodiesterase 1 (Homo sapiens), Q9NUW8; recombinant TDP1, AlphaScreen DNA substrate cleavage; Potency, µM (highest dose often 130 µM), inactives show top-dose activity change, negative = inhibition, most hits filed as inhibitors; actives 0.28% (n = 350,000); further: nearly all actives have a fitted effect of over 40% in size
Target sequence (Q9NUW8 whole entry, looked up): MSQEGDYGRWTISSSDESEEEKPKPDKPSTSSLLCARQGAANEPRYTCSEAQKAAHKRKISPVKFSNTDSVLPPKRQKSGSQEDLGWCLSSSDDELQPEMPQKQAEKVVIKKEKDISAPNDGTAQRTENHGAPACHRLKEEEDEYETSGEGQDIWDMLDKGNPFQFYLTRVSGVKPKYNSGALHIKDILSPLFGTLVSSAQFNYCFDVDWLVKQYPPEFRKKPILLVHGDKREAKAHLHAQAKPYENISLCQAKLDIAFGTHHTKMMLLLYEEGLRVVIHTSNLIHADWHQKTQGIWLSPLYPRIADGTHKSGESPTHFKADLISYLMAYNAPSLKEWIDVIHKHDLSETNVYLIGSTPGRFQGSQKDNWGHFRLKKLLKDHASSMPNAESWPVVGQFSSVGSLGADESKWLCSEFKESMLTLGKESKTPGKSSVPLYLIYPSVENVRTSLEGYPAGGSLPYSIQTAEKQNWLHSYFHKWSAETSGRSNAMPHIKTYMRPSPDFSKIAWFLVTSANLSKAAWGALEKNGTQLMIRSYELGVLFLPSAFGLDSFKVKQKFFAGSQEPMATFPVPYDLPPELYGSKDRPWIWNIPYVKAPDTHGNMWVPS
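Tdp1 1 nM final; 15 min RT w/ cpd; substrate 15 nM, 5 min; beads 10 ug/ml, 10 min; AlphaScreen read. Neg ctrl: no enzyme.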
RECQ1 helicase = qHTS Assay for Inhibitors of RecQ-Like Dna Helicase 1 (RECQ1); RECQ1 DNA unwinding, red fluorescence kinetic read; Potency, µM (top dose mostly 57.3 µM), for the others: at the highest dose activity, negative = inhibition, hits mostly inhibitors; actives 0.54% (n = 240,000); AID 2549, 2010;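 further: plate controls were vehicle for no effect and no enzyme for full effect; nearly all actives have a fitted effect of over 30% in size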
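50 nM RECQ1T1 preincubated 15 min with compound in Tris pH 8.0 buffer with MgCl2, DTT, Tween-20 and 2.5 ug/ml poly(dI-dC); started with 200 nM TAMRA/BHQ-2 forked duplex and 2 mM ATP. Unwinding read as fluorescence (525/598 nm), two reads 2 h apart.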
BLM helicase inh = qHTS Assay for Inhibitors of Bloom's syndrome helicase (BLM) | RecQ-like DNA helicase BLM (Homo sapiens), P54132 | recombinant BLM DNA unwinding, fluorescence dequenching | Potency, µM (titrated, usually from 56.1 µM), inactives show at the top dose activity change, negative = inhibition, most hits filed as inhibitors | actives 0.2% (n = 350,000) | AID 2528, 2010;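 further: plate controls were vehicle for no effect and no enzyme for full effect; nearly all actives have a fitted effect of over 35% in size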
PGK inhibitor = qHTS Assay to Find Inhibitors of Phosphoglycerate Kinase; Potency, µM (top dose mostly 57.5 µM), inactives show at the highest dose activity change, negative = inhibition, usual class: inhibitors; Phosphoglycerate kinase, glycosomal (Trypanosoma brucei brucei), P07378; actives 0.043% (n = 380,000); PGK/GAPDH coupled, Kinase-Glo luminescence, 60 min; AID 602233, 2012; further: nearly all actives have a fitted effect of over 60% in size
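Recombinant glycosomal PGK reaction used 1,3-bisphosphoglycerate generated in-well by GAPDH (100nM final) in 100mM TEA pH 7.6, 5mM MgCl2, 0.01% Tween-20. After 60 minutes at room temperature, ATP was read by Kinase-Glo Plus luminescence end-point.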
Active calls of the source: *; i = inactive; ? = inconclusive; / = no result shown; [ ] = remark or other dose. The call rests on the fitted dose curve; in most records, active means well fitted curve in the direction sought with a large enough effect; inconclusive means small, poorly fitted or top-dose-only effect, or another doubt; inactive means no such curve, though single readings can be large; an effect the other way counts as inactive or inconclusive. Unless noted, on the % scale 0 is the no-effect control and ±100 the full control effect; potency means the concentration at half of the fitted maximal effect.

SMILES	GLS inh	APEX1 inh	TDP1 inh	RECQ1 helicase	BLM helicase inh	PGK inhibitor
COC(=O)C1CCN(C(=O)COC(=O)CNS(=O)(=O)c2ccc(SC)c([N+](=O)[O-])c2)CC1	1.2%	11.9µM*	35.5µM*	/	/	-15.3%
N#CC1(C#N)C(c2ccccc2)OC23CCCCCC2C1(C#N)C(=N)O3 (configuration not stated)	24.4%	0.3%	0.0%	-3.2%	-7.6%	-4.4%
O=C1NC(=S)S/C1=C\c1coc2ccccc2c1=O	63.5%	6.2%	-2.3%	20µM*	-2.7%	/
NC(N)=NCC1COC2(CCCCC2)O1 (configuration not stated)	/	4.5%[21 µM]	/	/	/	/
C=CC[N+]1([C@H]2C[C@H]3[C@@H]4CC[C@H]5C[C@H](OC(C)=O)[C@@H](N6CCCCC6)C[C@]5(C)[C@H]4CC[C@]3(C)[C@H]2OC(=O)CC)CCCCC1	-0.4%	/	/	/	/	/
Cc1cc(C)c2c(n1)sc1c(O)cc(=O)[nH]c12	8.0%	?	22.4µM*	-4.4%	?	-8.3%
COc1ccc(C(=O)N(Cc2ccccc2)Cc2ccco2)c(O)c1	/	/	0.3%	/	/	/
CC(C)(C)c1csc(N/N=C/c2cccnc2)n1	11.2µM*	-6.5%	10.1%	-13.2%	0.8%	4.3%
Cc1c(-c2ccnc3cc(C(=O)O)nn23)cnn1C	7.94µM*	5.5%	-3.0%	-4.6%	-6.5%	3.1%
CN(N=Cc1ccccc1)C(=S)Nc1ccccc1	15.8µM*	/	/	/	/	-8.5%
Oc1ccc(/C=N/Nc2nc(-c3cccnc3)nc3ccccc23)c(O)c1	29.8%	?	8.7%	-1.3%	-23.1%	-4.8%
c1ccc(CNCc2nnc(-c3cc4ccccc4[nH]3)s2)cc1	/	/	-0.5%	/	/	/
O=C(/C=C\c1ccc(O)c(O)c1)O[C@@H](Cc1ccc(O)c(O)c1)C(=O)O	/	2.51µM*	/	-15.8%	-0.9%	/
O=C(CCN1C(=O)/C(=C/c2ccco2)SC1=S)Nc1ccc(C(=O)O)c(O)c1	?	21.2µM*	/	/	-7.8%	?
CC1(CC(=O)N/N=C/c2cc(Br)c(O)cc2O)OCCO1	10µM*	-6.0%	2.0%	-11.9%	-0.2%	/
COc1ccc(C2=Nn3c(nnc3-c3ccccc3Cl)SC2)cc1OC	/	-9.5%	/	/	/	/
CCOC(=O)C1=C(O)/C(=C\c2ccc(CNC(=O)C(=O)Nc3ccccc3)o2)N=C1C	-19.6%	2.3%	-4.9%	-0.9%	35.5µM*	-5.1%
Cc1cccc(NC(=O)c2cc3c(=O)n4ccccc4nc3s2)c1	-21.3%	14.0%[12.4 µM]	79.4µM*	/	?	-8.6%
NS(=O)(=O)c1ccc(NCc2c(F)cccc2Cl)cc1	7.1%	-1.3%	-5.8%	-4.8%	1.0%	i
O=[N+]([O-])c1cc(Cl)ccc1N1CCN(c2ccccc2O)CC1	15.8µM*	-8.4%	10.5%	-4.3%	-8.4%	i
O=C(O)c1ccc(CSc2nnc(-c3cccc([S+](=O)([O-])NC4CCCC4)c3)n2-c2ccccc2)cc1	/	31.9%	/	/	/	/
Cc1cc(C)c2c(CN3CCCC3)cc(=O)oc2c1	39.9%	/	/	/	/	/
CN(C)C(=O)c1ccc(-c2cncnc2NCc2ccccc2)cc1	/	-3.9%	/	-0.2%	-1.7%	/
Cn1c2cc(B(O)O)sc2c2cnn(Cc3ccc(F)cc3F)c(=O)c21	/	13.4µM*	/	/	/	/
O=C(O)CCCn1c(=S)[nH]c2c(sc3ccc([N+](=O)[O-])cc32)c1=O	?	-3.3%	-8.1%	18.1%	1.7%	-3.1%
CCOc1ccccc1N1CCN(C(=O)CN2C(=O)NC3(CCCC3)C2=O)CC1	5.2%	29.2%	-6.4%	/	/	6.2%
